Assay outcomes (PubChem)
Tau fluor cs: Counterscreen qHTS for Inhibitors of Tau Fibril Formation, Fluorescence Polarization. tau K18 P301L Alexa594 fluorescence, heparin fibrillization. Potency, µM (top dose mostly 57.7 µM), for the others: at the top dose activity change, negative = decrease. 280,000 tested, 0.93% active. AID 1463, 2008; further: nearly all actives have a fitted effect of over 55% in size
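Human tau K18 P301L (15 uM unlabeled, 0.24 uM Alexa 594-labeled) in 100 mM sodium acetate pH 7 with 20 uM heparin, 6 hr at 37 C. ThT 30 uM added, 1 hr ambient; Alexa 594 FP and total fluorescence read at 555/632 nm.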
Tau FP inhib: qHTS for Inhibitors of Tau Fibril Formation, Fluorescence Polarization | Potency, µM (series often up to 57.7 µM), for the others: at the top dose activity, negative = inhibition, hits mostly inhibitors | K18 P301L tau heparin fibrillization, Alexa594 FP, 6 h | Microtubule-associated protein tau (Homo sapiens), P10636 | 280,000 tested, 0.39% active; further: nearly all actives have a fitted effect of over 55% in size
Target sequence (P10636 561-689 P618L limits assumed): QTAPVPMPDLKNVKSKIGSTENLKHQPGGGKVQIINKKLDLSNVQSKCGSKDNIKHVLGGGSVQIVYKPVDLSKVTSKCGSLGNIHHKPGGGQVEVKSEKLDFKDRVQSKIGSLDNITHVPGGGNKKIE
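Quantitative HTS format: compounds meet 15 uM recombinant K18 P301L tau and Alexa 594-tau tracer in 100 mM sodium acetate pH 7; 20 uM heparin triggers fibrillization at 37 C over 6 hr; FP gives the signal.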
TR SRC2 fluor cs: Total Fluorescence Counterscreen for Inhibitors of the Interaction of Thyroid Hormone Receptor and Steroid Receptor Coregulator 2. TRb/SRC2 Texas Red total fluorescence interference. Potency, µM (series often up to 106 µM), for the others: at the top dose fluorescence change, negative = quenching. 280,000 tested, 0.29% active. AID 1479, 2009; active means well fitted curve in either direction with a large enough effect; inconclusive means small, poorly fitted or top-dose-only effect
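Human TRβ ligand-binding domain (0.6 uM) and Texas Red SRC2 peptide (20 nM) in Tris buffer with 1 uM T3 and 5% DMSO were incubated with pinned compound for 5 hr at ambient temperature. Total fluorescence was computed as S + 2P (555/632 nm).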
JMJD2E inh: qHTS Assay for Inhibitors of Human Jumonji Domain Containing 2E (JMJD2E); Lysine-specific demethylase 4E (Homo sapiens), B2RXH2; JMJD2E catalytic domain, FDH-coupled NADH fluorescence (FDH is formaldehyde dehydrogenase); Potency, µM (series often up to 57.1 µM), inactives show at the top dose activity change, negative = inhibition, actives largely listed as inhibitors; 230,000 tested, 1.6% active; AID 2147, 2009; active means well fitted inhibition curve with a large enough effect, not every such curve was filed as active; inconclusive means small, poorly fitted or top-dose-only effect, or another doubt; inactive means no such curve, though single readings can be large or run the other way;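 further: 0% = wells with enzyme and -100% = buffer wells without enzyme; nearly all actives have a fitted effect of over 50% in size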
TRb SRC2 PPI: qHTS for Inhibitors of the Interaction of Thyroid Hormone Receptor and Steroid Receptor Coregulator 2 | Thyroid hormone receptor beta (Homo sapiens), P10828 | TRbeta-SRC2 peptide binding, fluorescence polarization; receptor liganded with 1 µM T3 | Potency, µM (titrated, usually from 106 µM), for the others: top-dose activity change, negative = inhibition, hits mostly inhibitors | 280,000 tested, 0.065% active | AID 1469, 2008;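 further: plate controls were bound peptide for no effect and peptide without receptor for full effect; nearly all actives have a fitted effect of over 50% in size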
Target sequence (P10828 whole entry, looked up): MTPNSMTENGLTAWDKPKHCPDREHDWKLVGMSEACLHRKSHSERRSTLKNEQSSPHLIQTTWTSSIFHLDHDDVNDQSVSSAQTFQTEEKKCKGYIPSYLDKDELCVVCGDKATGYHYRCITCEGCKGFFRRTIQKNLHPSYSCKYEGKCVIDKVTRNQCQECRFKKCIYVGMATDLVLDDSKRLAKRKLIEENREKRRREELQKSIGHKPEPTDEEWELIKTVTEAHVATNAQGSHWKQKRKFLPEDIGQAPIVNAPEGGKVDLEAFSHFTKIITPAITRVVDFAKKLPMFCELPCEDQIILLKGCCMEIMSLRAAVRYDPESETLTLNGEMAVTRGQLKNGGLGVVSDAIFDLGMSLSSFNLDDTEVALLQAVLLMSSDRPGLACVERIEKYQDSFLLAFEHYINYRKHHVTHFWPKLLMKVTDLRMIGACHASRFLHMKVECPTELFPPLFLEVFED
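Quantitative HTS by FP: 0.6 uM TRb LBD, 20 nM labeled SRC2 20-mer, 1 uM T3, 5% DMSO; 5 hr ambient incubation; % activity per concentration and potencies from concentration series.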
Tau fibril ThT: qHTS for Inhibitors of Tau Fibril Formation, Thioflavin T Binding; Microtubule-associated protein tau (Homo sapiens), P10636; recombinant tau K18 P301L (four-repeat tau fragment), heparin-induced fibrillization, ThT fluorescence; Potency, µM (titrated, usually from 57.4 µM), for the others: at the top dose activity, negative = inhibition, most hits filed as inhibitors; 270,000 tested, 2.1% active; AID 1460, 2008; further: nearly all actives have a fitted effect of over 55% in size
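In this qHTS, human K18 P301L tau is incubated with compound and heparin for 6 hr at 37 C, and Thioflavin T fluorescence then reports fibril load.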
The depositor's hits bear a star; ? = inconclusive; · = not tested or not shown; [ ] = dose if it differs, or a comment. Most compounds without a hit are left out; they make up all but 3.5% or so of the library. Unless noted, the call rests on the fitted dose curve; in most records, active means well fitted curve in the direction sought with a large enough effect; inconclusive means small, poorly fitted or top-dose-only effect, or another doubt; inactive means no such curve, though single readings can be large; an effect the other way counts as inactive or inconclusive. Unless noted, on the % scale 0 is the no-effect control and ±100 the full control effect; potency means the concentration at half of the fitted maximal effect.

SMILES	Tau fluor cs	Tau FP inhib	TR SRC2 fluor cs	JMJD2E inh	TRb SRC2 PPI	Tau fibril ThT
N#Cc1c(-c2ccncc2)c2c([nH]c1=S)CCCC2	-17%	-4%	0%	-26%	3%	?
CSc1ccc(/C=N/NC(=O)CNc2ccc3ccccc3c2)cc1	14µM*[quencher]	-3%	3%	-5%	8%	5µM*
C=CCn1c(O)c(/C=C2\C=NN=C2c2ccccc2)sc1=S	?	?	-2%	-7%	3%	?
CCc1ccc(C(=O)c2cnc3ccc(F)cc3c2S(=O)(=O)c2ccccc2)cc1	-22%	-14%	25µM*[quencher]	·	-10%	-15%
O=C(Cn1c2[n+](c3ccc(C(F)(F)F)cc31)CCCCC2)Nc1ccc(Br)cc1	-5%	0%	-3%	-29%	15%	-3%
CCC1CN(C(=O)N2CCC(C(=O)NCc3ccc(OC)cc3OC)CC2)c2cc(C)ccc2O1 (configuration not stated)	-20%	-2%	-2%	·	-3%	-10%
CN1C(=S)N(c2cccnc2)C(=O)/C1=C\c1ccc(N(C)C)cc1	?	2%	6%	9%	4%	4µM*
CC1(C)Cc2ccccc2C(/C(=N\Nc2cccc(Cl)c2)C(N)=O)=N1	?	9%	-20%	-7%	8%	14µM*
O=C(COc1cccc2ccccc12)NNC(=O)[C@@H]1CCCC[C@@H]1C(=O)O	-8%	5%	0%	5%	14%	-17%
CCCN(CCC)CC(O)Cn1cc(/C=C/C(=O)c2ccccc2)c2ccccc21 (configuration not stated)	?	-6%	-7%	-3%	3%	?
Cc1nn(CC(=O)N2CCN(c3ccccc3)CC2)c(=O)c2cc3sccc3n12	-4%	3%	6%	·	1%	0%
O=C(C[n+]1ccc(C(=O)N/N=C/c2ccc(Br)cc2)cc1)c1ccccc1	?	-9%	2%	-18%	-14%	13µM*
O=c1c2c(-c3ccccc3)csc2ncn1/N=C/c1ccc(O)c([N+](=O)[O-])c1	-2%	9%	1%	-1%	4%	?
Cc1nc(Cl)sc1C(=O)NC(C)c1ccc(Cl)cc1 (configuration not stated)	3%	-4%	1%	11%	-4%	-1%
O=C(N/N=C/c1cn(-c2cccs2)nc1-c1ccccc1)c1ccc(O)cc1	10µM*[quencher]	?	-3%	?	7%	5%
CCC(CC)C(=O)Nc1nnc(S(=O)(=O)N2c3ccccc3CC2C)s1 (configuration not stated)	-22%	-3%	1%	·	-4%	14µM*
CCCCN(CCCC)S(=O)(=O)c1ccc(NS(=O)(=O)c2ccc(NC(C)=O)cc2)cc1	?	22µM*	1%	-9%	13%	?
Nc1nc(C2CC2)c(Sc2sc(N)nc2C2CC2)s1	?	-8%	-3%	1%	-3%	18µM*
COc1ccc(CNS(=O)(=O)c2ccc(F)c(C(=O)Nc3c(C)cc(C)cc3C)c2)cc1	-8%	-4%	-1%	·	-3%	7%
Cc1ccccc1Nc1nc(NCc2ccco2)c2ccccc2n1	?	13%	2%	?	-1%	?
COc1cc(/C=C(/C(=O)c2cccs2)c2nc3ccccc3[nH]2)cc(OC)c1O	?	-2%	-3%	?	-10%	14µM*
Cc1ccc(-c2c3c([nH]c(=S)c2C#N)CCCC3)o1	-15%	?	-2%	28µM*	-3%	22µM*
COc1cc(/C=C(\C#N)c2nc3ccc(C)cc3[nH]2)ccc1OC(C)C	?	-8%	3%	·	-1%	?
Cc1ccc(C(=O)N/N=C\c2ccc(-c3ccc(Cl)cc3)o2)cn1	?	-7%	0%	?	8%	?
O=C(c1ccc(F)cc1)n1nc(-c2cccnc2)nc1NCc1ccccc1	-18%	-9%	-2%	·	-3%	?
SMILES	Tau fluor cs	Tau FP inhib	TR SRC2 fluor cs	JMJD2E inh	TRb SRC2 PPI	Tau fibril ThT
Cc1nc(-n2nc(C)c(Cc3ccccc3Cl)c2C)sc1C(=O)N1CCCCC1C (configuration not stated)	3%	15%	-4%	·	-9%	-10%
Cc1ccc(F)c(NC(=O)Nc2ccc3snnc3c2)c1	?	?	-1%	·	0%	3%
CC(C)C[C@H](NC(=O)c1[nH]cnc1C(=O)Nc1ccc(Cl)cc1)C(=O)OC(C)(C)C	-26%	11µM*	0%	?	-1%	18%
Cc1cc(N=Nc2ccc(C)c(N=Nc3cc(C)c(N)cc3N)c2)c(N)cc1N	16µM*[quencher]	-4%	-5%	?	-1%	4µM*
N=c1n(Cc2ccc(Cl)cc2)c2ccccc2n1CC(O)COc1ccccc1 (configuration not stated)	0%	-11%	-2%	-9%	-4%	-17%
Cc1[nH]c(=O)[nH]c(=O)c1S(=O)(=O)N1CCCC(C(=O)N2CCC(Cc3ccccc3)CC2)C1 (configuration not stated)	0%	2%	-3%	-4%	-4%	-9%
Clc1cccc(-c2ccc(C=Nc3ccc(N4CCOCC4)cc3)o2)c1Cl	?	-24%	3%	?	-13%	13µM*
CC(C)(C)C(=O)Nc1cc(S(=O)(=O)Nc2ccc(Cl)cc2)ccc1Cl	?	-14%	-3%	-25%	11%	0%
CC(=O)c1ccc(NC(=O)c2cn3c4c(ccc(Cl)c4c2=O)OC(C)C3)cc1 (configuration not stated)	2%	0%	4%	·	0%	-9%
COc1ccc2[nH]c3c(NCCC4=CCCCC4)ncnc3c2c1	7.9µM*[quencher]	?	-5%	?	10%	?
Cc1cc(=O)c2c(C)ccc(C)c2[nH]1	-3%	-2%	2%	?	-2%	-3%
CC1(C)CCCN(C(=O)c2ccc3c(c2NCCO)C(=O)c2ccccc2C3=O)C1	?	18%	-3%	6%	-3%	14µM*
